Source: PubChem
Many of the other results were omitted from the sample, so hits are more common in it than they were.
Tgondii IFNg – T. gondii growth inhibition with IFN-gamma, primary screen, cell-based. activity change, negative = inhibition, % (test concentration not listed). AID 1259416, 2018. Toxoplasma gondii growth in IFN-gamma-treated host cells; hits give low values. hit rate 3.8% among 69,000; in the data active = activity change below about -70%, passing the limit was not always enough;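 note: host cells are HeLa cells infected with Toxoplasma gondii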
* hit, by the source's call; i = inactive; ! = repeats disagree.

SMILES | Tgondii IFNg
O=C(NC1CCCCCC1)c1nc(Nc2ccccc2)c2ccccc2n1 | -85*
COc1cc(NC(=O)N2CCC(c3nc(C(=O)N(C)C)c(C)o3)CC2)cc(OC)c1 | 110
COc1ccc2[nH]cc(C(=O)NCC3(c4ccc(C)cc4)CCOCC3)c2c1 | -19
CSc1nccc(-c2ccc(S(C)(=O)=O)cc2)n1 | -4
COC(=O)c1c(NCCCN2CCCC2)c2cccc(Cl)c2[nH]c1=O | 7
COc1cccc(C#Cc2ccc3c(c2)O[C@@H](CN(C)C(=O)CN2CCOCC2)[C@@H](C)CN([C@H](C)CO)S3(=O)=O)c1 | -42
C[C@]12CCC3c4ccc(OC(=O)c5ccccc5)cc4CCC3C1CC[C@@H]2O (some centres undefined) | -87*
O=C(Nc1cccc(F)c1)c1nc(Nc2ccccc2)c2ccccc2n1 | 66
CCOc1ccc(S(=O)(=O)n2cc(F)c(=O)[nH]c2=O)cc1 | -85*
CC1CCCCN1C(=O)c1ccn(-c2ccc3ccccn23)n1 (centres undefined) | -20
Cc1cc(F)ccc1NC(=O)CNCCCC1CCOC1 (centres undefined) | -2
CC(C)NC(=O)N1CCc2onc(C(=O)N3CCCC3)c2C1 | -1
O=C(c1cn(C2CCCCC2)nn1)N1CCS(=O)(=O)CC1 | -5
Oc1[nH]c2ccccc2c1N=Nc1nc(Nc2ccccc2)nc(N2CCOCC2)n1 | -99*
CCOC(=O)c1c(NC(=O)c2cc(-c3ccccc3)nc3ccc(C)cc23)sc(C)c1C | 22
COc1cccc(SCC(=O)N2C[C@@H]3[C@H](C2)[C@H]2CC[C@@H]3O2)c1 | 181
FC(F)(F)c1ccccc1CCC1CCCN(Cc2cccnc2)C1 (centres undefined) | -3
CCc1nc(OCC(=O)Nc2cc(OC)cc(OC)c2)c2ccccc2n1 | 6
CO[C@@H]1CN(C)C(=O)c2cc(NS(=O)(=O)c3cn(C)cn3)ccc2OC[C@@H](C)NC[C@@H]1C | -13
COc1ccc(C2c3[nH]c4ccccc4c3CCN2C(=O)Cc2cccs2)cc1 (centres undefined) | 229
C[C@H](CO)N1C[C@H](C)[C@@H](CN(C)C(=O)c2ccccc2)Oc2ncc(C#Cc3ccccc3)cc2C1=O | -88*
CN(C)C(=O)N1CCC(c2nc3ccc(Nc4ccccc4)cn3n2)CC1 | -9
CCOC(=O)NC(Nc1cc(C)on1)(C(F)(F)F)C(F)(F)F | 94
CN(Cc1ccc2nonc2c1)C(=O)c1cn(Cc2c(F)cccc2F)nn1 | -46
O=C1OCC2(CCN(Cc3cc4n(n3)CCCNC4)CC2)O1 | 7
SMILES | Tgondii IFNg
COc1ccc(S(=O)(=O)N(C)C[C@@H]2OCCCC[C@H](C)Oc3ccc(NC(=O)Cc4ccccc4)cc3C(=O)N([C@H](C)CO)C[C@@H]2C)cc1 | -92*
Cc1cccc(Nc2nc(C(=O)NCc3cccc(Cl)c3)nc3ccccc23)c1 | -96*
Cc1cnc(CNC(=O)[C@H]2CO[C@@H]3CCNC[C@@H]3C2)cn1 | 5
CNC(=O)c1cc(-c2cccc(C(C)OC)c2)ccc1Cl (centres undefined) | -40
COc1cccc(-c2nc3c(s2)CN(S(=O)(=O)c2ccccc2Cl)CC3)c1 | -102*
O=C(NCCc1csc(-c2ccccc2)n1)[C@H]1CSCN1C(=O)c1ccc(F)cc1 | 6
Cc1cc(C(=O)N2CCCN(c3ccncc3C)CC2)nc(C)n1 | -6
COC(=O)c1scc(S(=O)(=O)Cc2ccco2)c1N | -3
COc1ccc2[nH]c(C(=O)NC(C)c3ccc4c(c3)CCCO4)c(NC(C)=O)c2c1 (centres undefined) | 15
O=C(CN1CCCCC1)Nc1nc(-c2ccccc2)cs1 | -5
Cc1ccc(C2=NC3(CCN(Cc4ccccc4C)CC3)NC2=O)cc1C | 5
COc1ccc2c(c1)CCC/C2=N\NC(N)=S | -99*
CCN1c2cc(C)ccc2-n2cccc2C12CCN(C(=O)Nc1ccccc1C(F)(F)F)CC2 | 108
CCCc1ccc(C2CC(=O)Nc3cc4c(cc32)OCO4)o1 (centres undefined) | -88*
Cc1nc2sc3c(c2c(=O)[nH]1)CCC3 | 11
CCOc1cccc(C2c3[nH]c4ccccc4c3CCN2C(=O)c2cccnc2)c1 (centres undefined) | 189
O=C(c1ccccn1)N1CC[C@@H]2C(=O)N(c3ccsc3)CCO[C@@H]2C1 | 5
Cc1oc(-c2ccc(C(=O)NCc3cccs3)cc2)nc1CN1CCc2ccccc21 | -94*
CCC(COC(=O)Nc1cc(C)ccc1C)NC(=O)Oc1ccccc1 (centres undefined) | 0
Cc1ccc(Sc2ncnc3ccsc23)cc1 | 46
NC(=O)c1ccccc1O | 11
CC(C)Cc1cc(C(=O)NCc2cnn3ccccc23)n(C)n1 | -34
CN(CCCO)c1nc(C(C)(C)C)nc2c1cnn2C | -1
O=C(Nc1ccc(OC(F)(F)F)cc1Br)c1cnccn1 | -110*
O=C(Nc1ccc(CN2CCOCC2)cc1)c1cc2ccccc2o1 | i
SMILES | Tgondii IFNg
Cc1ccc(Cl)cc1NC(=O)COc1ccccc1Br | -83*
Cc1noc(C)c1CN1Cc2nccn2CC(CN2CCCC2)C1 (centres undefined) | 88
CCn1cc(CN(C)C(=O)Cc2nnc(N)s2)c(C)n1 | -2
COc1ccc(CNCCCSc2ncccn2)cc1 | 20
Cc1ccsc1[C@@H]1CCN(C(=O)c2ccc(-n3cnnc3)cc2)C[C@H]1O | -81*
COCCCNC(=O)c1ccccc1C(=O)Nc1cc(C(F)(F)F)cc(C(F)(F)F)c1 | 37
Cc1nc(CN2C[C@@H]3CN(Cc4nccn4C)C[C@@H]3C2)cs1 | -8
Cc1ccc2c(-c3csc(NC(=O)C4(C)CCCO4)n3)c[nH]c2c1 (centres undefined) | 378
O=C(c1nc(-c2cccc(F)c2)n2c1CCCCC2)N1CCCCCC1 | -87*
CCN(CC)C(=O)C1Cn2ccnc2C2(CCN(c3ncccn3)CC2)O1 (centres undefined) | 83
COc1ccc2oc(CNC(=O)C3CC(=O)N(CC(C)C)C3)nc2c1 (centres undefined) | 0
c1ccc(Cn2c3ccccc3c3ccccc32)cc1 | -16
COc1cccc(NC(=O)Nc2ccc3c(c2)C(=O)N(C)C[C@H](OC)[C@@H](C)CN[C@H](C)CO3)c1 | 28
COc1cc(C[C@H]2C(=O)OC[C@@H]2Cc2ccc(OC)c(OC)c2)ccc1O | -27
Cc1cc(C)n(Cc2nc(-c3ccc(NC(=O)c4sccc4C)cc3)oc2C)n1 | -57
O=C(N[C@H]1C[C@H]2C(=O)NCC(=O)N2C1)c1cncc(Cl)c1 | 6
CCN(CC)C(=O)CN1C(=O)C2CCC(=O)CC2C1=O (centres undefined) | 14
Cn1c(-c2ccc(Cl)cc2)cs/c1=N\C(=S)NCCc1ccccc1 | -57
C[C@]12CC[C@@H]3c4ccc(O)cc4C(=O)C[C@H]3[C@@H]1CC[C@@H]2O | -3
O=C(NCCc1csc(-c2ccc(F)cc2)n1)C(=O)Nc1ccccc1[N+](=O)[O-] | 34
CCN1C(=O)CCc2cc(NC(=O)c3ccc(C(C)C)cc3)ccc21 | -105*
Cc1cccn2c(CNC(=O)c3cc(COc4cccc(F)c4)[nH]n3)cnc12 | -1
COc1ccccc1C1(NCc2ccccc2OCC2CCCO2)CCCC1 (centres undefined) | -45
O=C(NC(=S)SCc1ccccc1)c1ccc(C(F)(F)F)cc1 | -10
CCN(CC)CCNC(=O)c1ccc(I)cc1 | 12
COc1cncc(-c2ccc(F)c(CO)c2)c1 | -2
CCCCOc1cc(C(F)(F)F)nc2ccc(CSc3nc4ccccc4[nH]3)cc12 | -86*
C[C@@H]1CN([C@H](C)CO)C(=O)c2cccc(NS(C)(=O)=O)c2O[C@@H]1CN(C)Cc1ccc(-c2ccccc2)cc1 | -55
Cc1cc(NC(=O)c2nnn(Cc3nc(-c4cccc(Cl)c4)oc3C)c2C)ccc1Br | 67
